Screening results: PubChem, National Center for Advancing Translational Sciences (NCATS)
FEN1 inhibitor = human FEN1 inhibition. P39748. Recombinant FEN1 flap cleavage, fluorescence, 15 min. Potency, µM (highest dose often 114 µM), actives largely listed as inhibitors. 390,000 compounds, 0.35% hits. AID 588795; further: nearly all actives have a fitted effect of over 65% in size
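Enzyme 10 nM, 15 min RT preincubation with compound; start with substrate 50 nM final; reads at 0 and 15 min; qHTS titration, four-parameter Hill fit.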
POLK inh = blocks human DNA polymerase kappa activity; Potency, µM (highest dose often 107 µM), hits mostly inhibitors; 400,000 compounds, 0.53% hits; purified Pol kappa, fluorescent DNA synthesis assay, 10 min; Q9UBT6; AID 588579
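Here, compound and 10 nM enzyme are combined for 15 min at room temperature; adding 50 nM substrate (final) starts DNA synthesis, tracked by fluorescence at 0 and 10 min against buffer-only wells.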
Pol iota inh = DNA polymerase iota (human) inhibition; Pol iota fluorescent replication assay, 10 min; Potency, µM (series often up to 115 µM), usual class: inhibitors; 390,000 compounds, 1% hits; AID 588590
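Fluorescent replication assay read twice, at 0 min and 10 min after adding 50 nM (final) substrate. Enzyme (10 nM) and compounds were first incubated 15 min at room temperature; enzyme-free buffer wells were negative controls.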
POLB inh = inhibitors of human DNA polymerase beta; Potency, µM (top dose mostly 114 µM), actives largely listed as inhibitors; P06746; Pol beta primer extension/strand displacement, fluorescence kinetic; 340,000 compounds, 1.3% hits
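Pol beta (10 nM) was preincubated with compound for 15 min at room temperature. The reaction was then started with 50 nM substrate and read immediately and after a further 10 min at room temperature.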
PI5P4Ka inh = blocks human PI5P4K alpha kinase activity; max response, %; AID 652105; 330,000 compounds, 1.2% hits; PI5P4Kalpha enzyme, ADP-Glo luminescence, 60 min; stronger effect = lower value; P48426; active means max response of -50% or lower; inconclusive means between -30% and -50%; inactive means -30% or higher; further: value at the top dose of about 77 µM
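Compounds were pin-transferred onto PI5P4Kalpha and substrate in HEPES pH 7.4 buffer with EGTA, CHAPS and 5% DMSO. ATP (5 microM final) started the reaction, which ran 60 minutes at room temperature before ADP-Glo detection.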
Pol eta inh = inhibitors of human DNA polymerase eta | 390,000 compounds, 1.2% hits | AID 588591 | Q9Y253 | recombinant Pol eta, fluorescent DNA replication assay | Potency, µM (highest dose often 114 µM), hits mostly inhibitors
Target sequence (Q9Y253 whole entry, looked up): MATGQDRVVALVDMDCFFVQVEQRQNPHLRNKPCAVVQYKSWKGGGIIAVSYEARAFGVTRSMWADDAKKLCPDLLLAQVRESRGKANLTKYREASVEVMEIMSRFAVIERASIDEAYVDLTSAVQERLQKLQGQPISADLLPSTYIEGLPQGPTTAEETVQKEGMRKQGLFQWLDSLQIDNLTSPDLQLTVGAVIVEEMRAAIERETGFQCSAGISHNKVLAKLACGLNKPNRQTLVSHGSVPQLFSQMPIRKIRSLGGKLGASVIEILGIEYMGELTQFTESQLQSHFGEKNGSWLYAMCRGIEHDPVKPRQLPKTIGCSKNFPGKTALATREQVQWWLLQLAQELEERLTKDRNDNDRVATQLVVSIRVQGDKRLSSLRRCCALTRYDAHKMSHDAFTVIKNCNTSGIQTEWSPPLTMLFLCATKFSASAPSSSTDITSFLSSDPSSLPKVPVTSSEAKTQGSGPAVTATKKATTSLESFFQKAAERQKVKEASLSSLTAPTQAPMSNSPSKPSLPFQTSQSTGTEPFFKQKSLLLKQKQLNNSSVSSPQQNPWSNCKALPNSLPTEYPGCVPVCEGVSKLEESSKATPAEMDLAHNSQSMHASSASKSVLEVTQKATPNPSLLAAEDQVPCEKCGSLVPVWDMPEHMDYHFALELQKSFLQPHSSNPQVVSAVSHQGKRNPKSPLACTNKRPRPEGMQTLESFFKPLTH
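Pol eta (10 nM) was preincubated with compounds for 15 min at room temperature, after which fluorescent replication substrate (50 nM final) was added to start the reaction. Fluorescence was read kinetically at 0 and 10 min.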
Each line names hits and unclear results; the compound was inactive in the other large screens; ! = not active in a repeat. Sampled rows, rich in hits. Any-hit rate of the full collection: about 2.8%. Unless noted, the call rests on the fitted dose curve; in most records, active means well fitted curve in the direction sought with a large enough effect; inconclusive means small, poorly fitted or top-dose-only effect, or another doubt; inactive means no such curve, though single readings can be large; an effect the other way counts as inactive or inconclusive.

CC[N+]1(CC(O)COC2CC(C)CC(C)(C)C2)CCOCC1 (stereo unspecified)	none
O=C(OCc1cc(=O)n2nc(-c3cccs3)sc2n1)c1ccc(Cl)cc1	Pol iota inh inconclusive, POLB inh 32µM, Pol eta inh inconclusive (no result: PI5P4Ka inh)
CCCSc1cc(N2CCOCC2)nc(-c2ccccc2Cl)n1	POLB inh 79µM
O=c1cc(-c2ccc(O)cc2)oc2cc(O)c([C@@H]3O[C@H](CO)[C@@H](O)[C@H](O)[C@H]3O)c(O)c12	none (no result: POLB inh)
O=C(c1cc(-c2cccc(Br)c2)nc2ccccc12)N1CCCC1	Pol iota inh inconclusive, POLB inh 22µM
O=C(/C=C/c1ccccc1[N+](=O)[O-])N1CCN(C(=O)c2ccco2)CC1	POLB inh inconclusive
CCOC(=O)C1=C(C)N(CCCC(=O)O)C(=O)NC1c1ccc(OC)cc1 (stereo unspecified)	PI5P4Ka inh -71
COc1cc(/C=N/NC(=O)c2ccc3nc[nH]c3c2)cc(OC)c1OC	POLK inh inconclusive, Pol iota inh 16µM, POLB inh 7.1µM, Pol eta inh inconclusive
COC(=O)c1cc(N=Nc2c(C)[nH]c3ccccc23)cc(C(=O)OC)c1	none
CC1=NN(c2cccc(F)c2)C(=O)/C1=C/c1ccc(N(C)C)cc1	none
CCC(=O)C1=C(c2cccc([N+](=O)[O-])c2)N(C(=O)CC)n2c(nnc2C2CCCCC2)S1	none (no result: PI5P4Ka inh)
O=C1CC(c2ccccc2)C(C(=O)Nc2ccccc2F)N1 (stereo unspecified)	none
O=C(Nc1ccccc1-c1ccccc1)C1CCCCC1	Pol iota inh 89.1µM
Cc1cc(C)c2c(=O)cc(C(=O)Nc3sc4c(c3C#N)CCCC4)oc2c1	POLB inh inconclusive, Pol eta inh inconclusive (no result: PI5P4Ka inh)
O=C(O)c1ccc(N=N/C(=N\Nc2ccc(C(=O)O)cc2)c2ccccc2)cc1	FEN1 inhibitor inconclusive, PI5P4Ka inh -80 (no result: POLB inh)
Cc1coc2cc3oc(=O)c(CCC(=O)NCCN4CCOCC4)c(C)c3cc12	POLK inh inconclusive, Pol iota inh 89µM
Cc1onc(NC(=O)c2ccc(Cl)cc2Cl)c1Br	none
O=C(CNC(=O)OCc1ccccc1)NCC(=O)Oc1ccc([N+](=O)[O-])cc1	none (no result: POLB inh)
CC1(C(=O)N2Cc3ccccc3C2)CCN1C(=O)C1(c2ccccc2)CC1 (stereo unspecified)	none (no result: FEN1 inhibitor, POLK inh, Pol iota inh, POLB inh, Pol eta inh)
Cc1ccc2nc(C)cc(SCC(=O)N/N=C/c3ccco3)c2c1	POLB inh 39.8µM
O=C1C=C(c2ccc(C(=O)O)c(Cl)c2)C[C@@H](c2ccc3c(c2)OCO3)C1	POLK inh inconclusive, Pol iota inh inconclusive, PI5P4Ka inh inconclusive, Pol eta inh 50µM (no result: POLB inh)
Oc1c(N=Nc2nn[nH]n2)ccc2ccccc12	PI5P4Ka inh -82 (no result: FEN1 inhibitor, POLK inh, Pol iota inh, POLB inh, Pol eta inh)
O=C(COc1ccccc1F)OCc1cc(=O)n2nc(-c3cccs3)sc2n1	Pol iota inh inconclusive, POLB inh 32µM (no result: PI5P4Ka inh)
COc1ccc([N+](=O)[O-])cc1C(=O)Nc1ccc(Cc2ccncc2)cc1	POLB inh 11µM
CC(=O)Nc1ccccc1O	none
CCOc1ccccc1CNC(=O)Cn1c(-c2ccccc2)cc(C(C)=O)c1C	none (no result: PI5P4Ka inh)
CC(=O)c1c(C)[nH]c(C(=O)OCc2nnc(-c3ccc([N+](=O)[O-])cc3)o2)c1C	Pol iota inh inconclusive, PI5P4Ka inh -58.6, Pol eta inh inconclusive (no result: POLB inh)
O=C(CSc1nnc(SCc2ccc(Cl)cc2)s1)N/N=C/c1ccc(Cl)cc1Cl	none
Cc1ccc(SCC(=O)NC(=O)NCc2ccco2)cc1C	POLB inh 40µM (no result: FEN1 inhibitor, POLK inh, Pol iota inh, PI5P4Ka inh, Pol eta inh)
CC1(C)Cc2nc3sc4c(SCC(=O)NCc5ccco5)ncnc4c3cc2CO1	POLB inh inconclusive, Pol eta inh 22µM
CC(C)c1ccc(S(=O)(=O)/N=C2\C=C(NS(=O)(=O)c3ccccc3)C(=O)c3ccccc32)cc1	FEN1 inhibitor inconclusive, Pol iota inh inconclusive, POLB inh inconclusive, PI5P4Ka inh -67.8, Pol eta inh 79.4µM
COc1ccc(-c2csc(NC(=O)CSc3nc(C)cs3)n2)cc1	Pol eta inh inconclusive (no result: POLB inh)
Cc1cccc(C(=O)Nc2nnc(S(=O)(=O)N3CCC(C)CC3)s2)c1	Pol eta inh 79µM!
Cc1ccccc1NC(=O)CN(C)S(=O)(=O)c1cccc2nsnc12	none (no result: PI5P4Ka inh)
Cc1ccc(S(=O)(=O)c2nnn3c2nc(NC2CCN(Cc4ccccc4)CC2)c2ccccc23)cc1C	POLK inh inconclusive, Pol iota inh 44.7µM
O=C(O)c1cc(N(Cc2ccccc2O)Cc2cc(O)ccc2O)ccc1O	POLK inh 11.2µM (no result: FEN1 inhibitor, Pol iota inh, POLB inh, PI5P4Ka inh, Pol eta inh)
O=C(Nc1cccc([N+](=O)[O-])c1)c1ccc2nc(N3C(=O)CCC3=O)sc2c1	PI5P4Ka inh inconclusive
COc1cccc(N2CCN(C(=O)CCn3nc(C)c(S(=O)(=O)N4CCCC4)c3C)CC2)c1	Pol iota inh inconclusive (no result: PI5P4Ka inh)
Cc1ccc(NC(=O)CN(C)C(=O)Cn2cc(C(F)(F)F)ccc2=O)cc1	none
CC(C)OC(=O)c1c(NC(=O)c2cccc(C(F)(F)F)c2)sc2c1CCCC2	none (no result: PI5P4Ka inh)
COC(=O)Cc1ccc(NC(=O)c2ccc3c(c2)C(=O)N(Cc2ccco2)C3=O)cc1	none
COc1ccc(C(=O)NCCn2cc(SCc3cc(C)ccc3C)c3ccccc32)cc1	Pol iota inh 89µM (no result: PI5P4Ka inh)
CCOc1ccc2[nH]c(C(=O)N/N=C/c3cc(OC)c(OC)c(OC)c3)cc2c1	POLB inh 13µM, Pol eta inh inconclusive
CC12CN3CC(C)(CN(C1)C3c1ccc3ccccc3c1O)C2=O (stereo unspecified)	Pol iota inh 79µM
O=C(CSc1ncnc2sc3c(c12)CCCCC3)NCc1ccco1	Pol iota inh inconclusive, POLB inh inconclusive
COc1ccc([N+](=O)[O-])cc1NC(=O)Nc1ccc(OC)c(OC)c1	POLB inh 20µM
COCCCNC(=O)Cn1c(=O)n(Cc2ccc(C(=O)NCc3ccc(C)cc3)cc2)c(=O)c2ccccc21	FEN1 inhibitor inconclusive, Pol iota inh 89.1µM, POLB inh inconclusive, Pol eta inh inconclusive (no result: PI5P4Ka inh)
CCOC(=O)c1ccc(NC(=O)CC2C(=O)N(c3ccccc3)C(=O)N2Cc2ccc(C)cc2)cc1 (stereo unspecified)	none (no result: PI5P4Ka inh)
Fc1cccc(CSc2nc3ncccc3[nH]2)c1	none
CC(C)COC[C@H](CN(Cc1ccccc1)c1ccccc1)N1CCCC1	none (no result: FEN1 inhibitor, Pol iota inh, POLB inh, PI5P4Ka inh, Pol eta inh)
O=C1CC(c2ccc3c(c2)OCO3)c2cc(O)ccc2O1 (stereo unspecified)	POLK inh 32µM (no result: FEN1 inhibitor, Pol iota inh, POLB inh, PI5P4Ka inh, Pol eta inh)
Cc1c(NC(=O)CN2C(=O)NC3(CCC(C)CC3)C2=O)c(=O)n(-c2ccccc2)n1C (stereo unspecified)	none
Oc1ccccc1C=NN=Cc1c(O)ccc2ccccc12	none (no result: POLB inh)
